Hits are enriched below; roughly 0.85% of the tested compounds scored in any of these assays.
BLM inh = inhibitors of human Bloom syndrome helicase BLM. recombinant BLM DNA unwinding, fluorescence dequenching. P54132. Potency, µM (top dose mostly 56.1 µM), actives largely listed as inhibitors. 350,000 tested, 0.2% active; further: nearly all actives have a fitted effect of over 35% in size
Tb PGK inh = T. brucei PGK inhibition; PGK/GAPDH coupled, Kinase-Glo luminescence, 60 min; 380,000 tested, 0.043% active; P07378; Potency, µM (titrated, usually from 57.5 µM), actives largely listed as inhibitors; further: nearly all actives have a fitted effect of over 60% in size
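Luminescent ATP detection (Kinase-Glo Plus) follows a 60-minute room-temperature incubation, with wells lacking PGK as controls. Buffer: 100 mM TEA (pH 7.6), 5 mM MgCl2, 0.01% Tween-20. Coupling enzyme GAPDH (100 nM final) supplies unstable 1,3-BPG in-well.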
GLS inh = blocks human kidney-isoform glutaminase activity; O94925; GLS enzymatic activity, qHTS titration; Potency, µM (top dose mostly 45.5 µM), usual class: inhibitors; 410,000 tested, 0.21% active; AID 624170
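hKGA in 45 mM KH2PO4 (pH 8.2), 0.02% Tween-20 with compound, then 1mM L-Glutamine (stock as added) plus glutamate oxidase/HRP/Amplex red coupling mix. Fluorescence read initially and after 30 min at RT; signal change reflects glutamate formation.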
APE1 inh = blocks human APE1 abasic DNA cleavage; P27695; recombinant APE1, TAMRA/BHQ-2 abasic DNA cleavage fluorescence; Potency, µM (top dose mostly 65.8 µM), most hits filed as inhibitors; 350,000 tested, 0.35% active; AID 2517; further: nearly all actives have a fitted effect of over 55% in size
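Compound pre-exposure to 0.75 nM APE1, 15 min at ambient temperature. Reaction initiated with 50 nM TAMRA/BHQ-2 THF substrate, read immediately in kinetic mode, 525 nm excitation, 598 nm emission.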
TDP1 block = inhibitors of human tyrosyl-DNA phosphodiesterase TDP1; Q9NUW8; recombinant TDP1, AlphaScreen DNA substrate cleavage; Potency, µM (titrated, usually from 130 µM), usual class: inhibitors; 350,000 tested, 0.28% active; further: nearly all actives have a fitted effect of over 40% in size
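E. coli-derived human Tdp1, 1 nM final. Cpd preinc 15 min RT; substrate 15 nM final, 5 min RT; AS bead mix 10 ug/ml final, 10 min RT. Signal loss = tyrosine-FITC cleavage. No-enzyme wells = max signal.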
RECQ1 inh-1 = inhibitors of human RECQ1 DNA helicase | P46063 | RECQ1 DNA unwinding, red fluorescence kinetic read | 240,000 tested, 0.54% active | Potency, µM (top dose mostly 57.3 µM), most hits filed as inhibitors | AID 2549; further: nearly all actives have a fitted effect of over 30% in size
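RECQ1T1 50 nM; forked duplex (20 bp + 30-nt ss tails) 200 nM, ATP 2 mM final; pH 8.0, 2 mM MgCl2, 2.5 ug/ml poly(dI-dC); 15 min compound preincubation; discontinuous kinetic read over 2 h at RT.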
RECQ1 conf = confirmation of human RECQ1 helicase inhibitors; 610 tested, 28% active; Potency, µM (series often up to 229 µM), usual class: inhibitors; shares compounds with RECQ1 inh-1; RECQ1 helicase DNA unwinding, fluorescence; further: nearly all actives have a fitted effect of over 45% in size
ADP FP counter = displaces ADP in a fluorescence polarization counter-screen for RECQ1 hits | shares compounds with RECQ1 inh-1 | ADP fluorescence polarization displacement counterscreen | Potency, µM (doses to about 228 µM), hits mostly inhibitors | 530 tested, 27% active; further: nearly all actives have a fitted effect of over 45% in size
RECQ1 inh-2 = RECQ1 helicase inhibition confirmed, round 2. shares compounds with RECQ1 inh-1. recombinant RECQ1 DNA unwinding, red fluorescence. Potency, µM (top dose mostly 119 µM), most hits filed as inhibitors. 1,100 tested, 15% active. AID 504841; further: nearly all actives have a fitted effect of over 50% in size
Large screens that a line does not name were inactive (follow-up assays come after a bar, where shown). The call rests on the fitted dose curve; in most records, active means well fitted curve in the direction sought with a large enough effect; inconclusive means small, poorly fitted or top-dose-only effect, or another doubt; inactive means no such curve, though single readings can be large; an effect the other way counts as inactive or inconclusive.

N=c1c(C(=O)NCc2ccc(F)cc2)cc2c(=O)n3ccccc3nc2n1CCCN1CCOCC1	RECQ1 inh-1 inconclusive | RECQ1 inh-2 inactive
CCN1CCN(c2nc(Nc3ccc(NC(C)=O)cc3)nc(Nc3ccc(NC(C)=O)cc3)n2)CC1	BLM inh 18µM, RECQ1 inh-1 32µM | RECQ1 inh-2 22µM
Cc1ccc(Oc2nc3ccccn3c(=O)c2/C=C(\C#N)C(=O)Nc2c(C)n(C)n(-c3ccccc3)c2=O)c(C)c1	none | RECQ1 conf inactive | ADP FP counter inactive
COc1ccc(C2c3c(n(CCc4ccccc4)cnc3=N)Oc3ccc4ccccc4c32)cc1OC (configuration not stated)	none (no result: BLM inh, Tb PGK inh, GLS inh, APE1 inh, RECQ1 inh-1)
COC(=O)Nc1ccc(S(=O)(=O)N2CCCC(C(=O)N3CC(C)OC(C)C3)C2)cc1 (configuration not stated)	none (no result: TDP1 block) | RECQ1 conf inactive | ADP FP counter inactive
Cc1nn(CCc2nc(-c3ccco3)cs2)c2[nH]c(=O)cc(C(F)(F)F)c12	BLM inh inconclusive, APE1 inh inconclusive, TDP1 block inconclusive, RECQ1 inh-1 14.1µM | RECQ1 conf inconclusive | ADP FP counter inconclusive | RECQ1 inh-2 inconclusive
CNS(=O)(=O)c1ccc2nc(NC(=O)/C=C/c3ccco3)sc2c1	APE1 inh inconclusive, TDP1 block inconclusive, RECQ1 inh-1 inconclusive | RECQ1 inh-2 inactive
N#CCCn1cc(CNCc2cccnc2)c(-c2ccccc2)n1	none (no result: BLM inh, Tb PGK inh, GLS inh, APE1 inh, RECQ1 inh-1)
CCn1c(SCC(=O)c2ccc(O)c(O)c2)nnc1-c1ccc(C)cc1	APE1 inh inconclusive, RECQ1 inh-1 10µM | RECQ1 conf inconclusive | ADP FP counter inactive | RECQ1 inh-2 inconclusive
Cc1cccc(N(C(=O)c2ccc(Cl)cc2)C2CS(=O)(=O)CC2OC(=O)c2ccc(Cl)cc2)c1 (configuration not stated)	RECQ1 inh-1 inconclusive | RECQ1 inh-2 inactive
CCOc1ccc(C=C2SC(=O)N(CCN)C2=O)cc1	none (no result: Tb PGK inh, GLS inh)
C/C(=N\NC(=O)CSCc1ccc([N+](=O)[O-])cc1)c1cccc(Br)c1	RECQ1 inh-1 1µM | RECQ1 conf inactive
N#CC1=C(N)Oc2ccc3ccc(O)cc3c2C1c1ccsc1 (configuration not stated)	RECQ1 inh-1 inconclusive | RECQ1 inh-2 50.1µM
C=CCOC(=O)C1C(=O)CC(C)(O)C(C(=O)OCC=C)C1c1ccc(N(C)C)cc1 (configuration not stated)	RECQ1 inh-1 inconclusive | RECQ1 inh-2 inactive
CCOC(=O)[C@@](C)(N)Cc1ccc(O)c(O)c1	none (no result: BLM inh, Tb PGK inh, TDP1 block, RECQ1 inh-1)
CCSC[C@H](NC(=O)[C@H](C)NC(=O)[C@@H](N)Cc1ccc(O)cc1)C(=O)N[C@@H](CC(=O)O)C(=O)N[C@H](C(=O)N[C@@H](C)C(=O)N[C@H](C(=O)N[C@@H](CSCC)C(=O)N[C@H](C(=O)N[C@H](C(=O)N[C@@H](Cc1cnc[nH]1)C(=O)N[C@@H](CCCNC(=N)N)C(=O)N[C@@H](CC(C)C)C(=O)N[C@@H](C)C(=O)NCC(=O)N[C@@H](CC(C)C)C(=O)N[C@@H](CC(C)C)C(=O)N[C@@H](CO)C(=O)N[C@@H](CCCNC(=N)N)C(=O)N[C@@H](CO)C(=O)NCC(=O)NCC(=O)N[C@H](C(=O)N[C@H](C(=O)N[C@@H](CCCCN)C(=O)N[C@@H](CC(N)=O)C(=O)N[C@@H](CC(N)=O)C(=O)N[C@@H](Cc1ccccc1)C(=O)N[C@H](C(=O)N1CCC[C@H]1C(=O)N[C@H](C(=O)N[C@@H](CC(N)=O)C(=O)N[C@H](C(=O)NCC(=O)N[C@@H](CO)C(=O)N[C@@H](CCCCN)C(=O)N[C@@H](C)C(=O)N[C@@H](Cc1ccccc1)C(N)=O)C(C)C)[C@@H](C)O)C(C)C)C(C)C)C(C)C)[C@@H](C)O)C(C)C)[C@@H](C)O)[C@@H](C)O	none (no result: Tb PGK inh, GLS inh)
Cc1ccc(NS(=O)(=O)c2ccc3c(c2)CCC(=O)N3)cc1F	none (no result: BLM inh, Tb PGK inh, GLS inh, APE1 inh, RECQ1 inh-1)
O=C(O)C1Cc2ccccc2CN1C(=O)CSc1nnc2ccccn12 (configuration not stated)	none | RECQ1 conf inactive | ADP FP counter inconclusive
O=c1[nH]c(=O)n(Cc2ccccc2)c2nc(-c3ccco3)cc(C(F)(F)F)c12	none
Cn1cnnc1SCC(=O)Nc1sc2c(c1C(N)=O)CCC2	BLM inh inconclusive, APE1 inh inconclusive, RECQ1 inh-1 32µM (no result: TDP1 block) | RECQ1 inh-2 inconclusive
O=C(Cn1nnc2ccccc2c1=O)N[C@@H](Cc1c[nH]c2ccccc12)C(=O)O	none | RECQ1 conf inactive | ADP FP counter inactive
COc1ccc(/C=C2\CCn3c2nc2cc(C(=O)O)ccc2c3=O)cc1OC	GLS inh inconclusive, APE1 inh inconclusive
COc1cc(/C=C2\CCc3c2nc2ccccc2c3C(=O)O)cc(OC)c1OC	BLM inh 14.1µM, Tb PGK inh inconclusive, GLS inh inconclusive, APE1 inh 25.1µM, RECQ1 inh-1 10µM (no result: TDP1 block) | RECQ1 conf 22.4µM | ADP FP counter inactive | RECQ1 inh-2 inconclusive

High-throughput results: PubChem, National Center for Advancing Translational Sciences (NCATS)
